Experimental data as given in the supplement of paper PMC10338343.
± gives the standard deviation.

Key:
[1] = tested on: MILI (PIWIL2) piRISC loaded with piRNA #1 (26 nt); test: pre-steady-state target cleavage rate (min^-1); guide: piRNA #1 5'p-UGAGGUAGUAGGUUGUAUAGUAUCCA; higher = faster piRNA-guided slicing of the target; details: auxiliary factor: 500 nM mouse GTSF1;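 note: 1 nM active piRISC with 0.1 nM target library at 33 °C single turnover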
In short: (§1)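 Three pooled Cleave-'n-Seq trials supplied the data, with k3 capped at 0.0001 min^-1. In each, […] transcribed, DNA-blocked target RNA library and 1 nM active affinity-purified piRISC with one synthetic guide reacted in HEPES–potassium acetate buffer at 33 °C for 0–8 or 0–960 min, with or without 500 nM GTSF1 partner protein. Uncleaved targets were sequenced and normalised to depth and to weakly complementary targets. A burst-and-steady-state fit provided the pre-steady-state cleavage rate.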

[2] = tested on: EfPiwi piRISC loaded with piRNA #1 (26 nt); test: pre-steady-state target cleavage rate (min^-1); auxiliary factor: 500 nM Ephydatia muelleri Gtsf1; guide: piRNA #1 5'p-UGAGGUAGUAGGUUGUAUAGUAUCCA; MIWI and MILI are mouse PIWI proteins and EfPiwi is from a freshwater sponge; tags in brackets are library labels; higher = faster piRNA-guided slicing of the target
In short: as §1

## GGAGAGGAUUCUAUAGAACCUACUACCUCA
[1]
  pre-steady-state target cleavage rate: 0.157 ± 0.011

## GGAGACCUAUGAUUACAACCUAGCUACCUCA
[1]
  pre-steady-state target cleavage rate: 0.00386 ± 0.0032

## GGAGACCUAUGAUUACAACCUACUACCGCA
[1]
  pre-steady-state target cleavage rate: 0.00418 ± 0.004

## GGAGACCUAUCUAUACAACCUACUACGAGA
[1]
  pre-steady-state target cleavage rate: 0.0633 ± 0.017
[2]
  pre-steady-state target cleavage rate: 0.00279 ± 0.0027

## GGAGACGAUACUACUACAACCUACUACCUCA
[1]
  pre-steady-state target cleavage rate: 0.193 ± 0.015
[2]
  pre-steady-state target cleavage rate: 0.0327 ± 0.012

## GGAGAGGAUACUUUACAACCUACUACCUGA
[1]
  pre-steady-state target cleavage rate: 0.0593 ± 0.011
[2]
  pre-steady-state target cleavage rate: 0.00329 ± 0.0017

## GGAGACCUAUCUAUACUACCUUCUACCUCA
[1]
  pre-steady-state target cleavage rate: 0.00727 ± 0.003

## GGAGAGGAUACUAUACAACGCUACUACCUCA
[1]
  pre-steady-state target cleavage rate: 0.00299 ± 0.0026
[2]
  pre-steady-state target cleavage rate: 0.00523 ± 0.0033

## GGAGAUGAUACUAUACAACCUACUACCUCA
[1]
  pre-steady-state target cleavage rate: 0.198 ± 0.013
[2]
  pre-steady-state target cleavage rate: 0.193 ± 0.068

## GGAGACGGUACUAUACAACCUACUACCUCA
[1]
  pre-steady-state target cleavage rate: 0.187 ± 0.016

## GGAGAGCAUACUAUACAACCUACUUCCUCA
[1]
  pre-steady-state target cleavage rate: 0.0809 ± 0.025
[2]
  pre-steady-state target cleavage rate: 0.00292 ± 0.0021

## GGAGACGAUACUAUCACAACCUACUACCUCA
[1]
  pre-steady-state target cleavage rate: 0.221 ± 0.017
[2]
  pre-steady-state target cleavage rate: 0.0153 ± 0.0062

## GGAGUGGAAACUAUUCAACCUACUACCUCA
[1]
  pre-steady-state target cleavage rate: 0.192 ± 0.017

## GGAGACCAUACUAUACAACCUACUACGCUCA
[1]
  pre-steady-state target cleavage rate: 0.219 ± 0.028
[2]
  pre-steady-state target cleavage rate: 0.00458 ± 0.0028

## GGAGAGGAUGCUAUACAACCUACUACCUCA
[1]
  pre-steady-state target cleavage rate: 0.151 ± 0.018
[2]
  pre-steady-state target cleavage rate: 0.00971 ± 0.006

## GGAGAGGAUACUAUACAACCUACUUGCUCA
[1]
  pre-steady-state target cleavage rate: 0.00476 ± 0.0029
[2]
  pre-steady-state target cleavage rate: 0.00478 ± 0.0023

## GGAGACGAUACUAUACAACCUAGUUCCUCA
[1]
  pre-steady-state target cleavage rate: 0.00516 ± 0.0038
[2]
  pre-steady-state target cleavage rate: 0.00305 ± 0.0018

## GGAGAGGAUACUAUUCAACCUACUACCACA
[1]
  pre-steady-state target cleavage rate: 0.169 ± 0.017
[2]
  pre-steady-state target cleavage rate: 0.00331 ± 0.0019

## GGAGCGGAUACUAUACAACCUACUACCUCA
[1]
  pre-steady-state target cleavage rate: 0.203 ± 0.013
[2]
  pre-steady-state target cleavage rate: 0.141 ± 0.048

## GGAGACGAUACUAUACAACCUACUACAUCA
[1]
  pre-steady-state target cleavage rate: 0.0978 ± 0.015
[2]
  pre-steady-state target cleavage rate: 0.0059 ± 0.0024

## GGAGUGGAUACUAUACUACCUAGUACCUCA
[1]
  pre-steady-state target cleavage rate: 0.0719 ± 0.013
[2]
  pre-steady-state target cleavage rate: 0.00311 ± 0.0019

## GGAGACGAUACUAUACAACCUACUACCUCG [g2:g24:cont:t1G]
[1]
  pre-steady-state target cleavage rate: 0.183 ± 0.014
[2]
  pre-steady-state target cleavage rate: 0.115 ± 0.037

## GGAGACGAUAGUAUACUACCUACUACCUCA
[1]
  pre-steady-state target cleavage rate: 0.148 ± 0.012

## GGAGACGAUACUGAUACAACCUACUACCUCA
[1]
  pre-steady-state target cleavage rate: 0.203 ± 0.018
[2]
  pre-steady-state target cleavage rate: 0.00712 ± 0.0036

## GGAGACGAUACUAUACAACCUACUACUCA
[1]
  pre-steady-state target cleavage rate: 0.125 ± 0.019
[2]
  pre-steady-state target cleavage rate: 0.00549 ± 0.0025

## GGAGACGAUACUAUACAAGCAACUACCUCA
[1]
  pre-steady-state target cleavage rate: 0.00923 ± 0.0026
[2]
  pre-steady-state target cleavage rate: 0.0046 ± 0.003

## GGAGUGGAUACAAUACAACCUACUUCCUCA
[1]
  pre-steady-state target cleavage rate: 0.00975 ± 0.0031

## GGAGACCUAUGAUAACAAGCUACUUCCUCA
[1]
  pre-steady-state target cleavage rate: 0.00574 ± 0.0027

## GGAGACCAUACUAUACAACCUACUUCGUCA
[1]
  pre-steady-state target cleavage rate: 0.112 ± 0.029
[2]
  pre-steady-state target cleavage rate: 0.00491 ± 0.0039

## GGAGUGGAUACAAUACAUCCUACUACCUCA
[1]
  pre-steady-state target cleavage rate: 0.256 ± 0.016
[2]
  pre-steady-state target cleavage rate: 0.00574 ± 0.0025

## GGAGUGGAUACUAUACUUGCUACUACCUCA
[1]
  pre-steady-state target cleavage rate: 0.0633 ± 0.0052

## GGAGUGGAUACUAUACAACGUACUAGCUCA
[1]
  pre-steady-state target cleavage rate: 0.0104 ± 0.0027
[2]
  pre-steady-state target cleavage rate: 0.00412 ± 0.0023

## GGAGACCUAUCUUUUCAACCUACUACCUCA
[1]
  pre-steady-state target cleavage rate: 0.0272 ± 0.0082
[2]
  pre-steady-state target cleavage rate: 0.00766 ± 0.0047

## GGAGACCUAUCUAUUACAACCUACUACCUCA
[1]
  pre-steady-state target cleavage rate: 0.0546 ± 0.0098

## GGAGAGGAUACUAUACUAGCUACUACCUCA
[1]
  pre-steady-state target cleavage rate: 0.113 ± 0.011
[2]
  pre-steady-state target cleavage rate: 0.00387 ± 0.0029

## GGAGACCUAUCUACUACAACCUACUACCUCA
[1]
  pre-steady-state target cleavage rate: 0.0541 ± 0.0097
[2]
  pre-steady-state target cleavage rate: 0.00749 ± 0.0039

## GGAGACCUAUCUAUACAACCUACUACCCUCA
[1]
  pre-steady-state target cleavage rate: 0.132 ± 0.015

## GGAGAGGAUACAAUACAACCUACUAGCUCA
[1]
  pre-steady-state target cleavage rate: 0.068 ± 0.011
[2]
  pre-steady-state target cleavage rate: 0.00253 ± 0.0018

## GGAGACGAUACUAUUCAACCUACUACCUCA
[1]
  pre-steady-state target cleavage rate: 0.202 ± 0.013
[2]
  pre-steady-state target cleavage rate: 0.00923 ± 0.0038

## GGAGAGGAUAGUAUACAACCUAGUACCUCA
[1]
  pre-steady-state target cleavage rate: 0.0263 ± 0.008
[2]
  pre-steady-state target cleavage rate: 0.00231 ± 0.002

## GGAGUGGAUACUAUACAACGAACUACCUCA
[1]
  pre-steady-state target cleavage rate: 0.00366 ± 0.0017
[2]
  pre-steady-state target cleavage rate: 0.00257 ± 0.0018

## GGAGAGGAUACUAUACAACCUACUACCCUCA
[1]
  pre-steady-state target cleavage rate: 0.11 ± 0.017
[2]
  pre-steady-state target cleavage rate: 0.00508 ± 0.0022

## GGAGUGGAAUCUAUACAACCUACUACCUCA
[1]
  pre-steady-state target cleavage rate: 0.152 ± 0.0088
[2]
  pre-steady-state target cleavage rate: 0.00913 ± 0.0055

## GGAGACCUUACUAUACAACCUACUCCCUCA
[1]
  pre-steady-state target cleavage rate: 0.0992 ± 0.015
[2]
  pre-steady-state target cleavage rate: 0.00342 ± 0.0031
